Screening results deposited in PubChem BioAssay by National Center for Advancing Translational Sciences (NCATS).
Rab9 prom act: activators of Rab9 promoter; Potency, µM (doses to about 9.22 µM), most hits filed as activators; actives 2.8% (n = 320,000); Huh7 Rab9 promoter-luciferase reporter, luminescence, 24 h; also: nearly all actives have a fitted effect of over 60% in size
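Measured in stably transfected Huh7 cells bearing a Rab9 promoter–luciferase construct: 24 h compound treatment at 37 °C, followed by luminescence detection.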
NPC1 prom act: NPC1 promoter activation | Potency, µM (series often up to 9.22 µM), actives largely listed as activators | actives 2.4% (n = 320,000) | AID 485313 | Huh7 NPC1 promoter luciferase reporter, 24 h; also: nearly all actives have a fitted effect of over 60% in size
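Stable NPC1-promoter luciferase Huh7 line; cpd (DMSO) 24 h, 37 °C, 5% CO2; Amplite luciferase reagent 10 min RT; luminescence readout. qHTS format.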
FLuc modulator: inhibits or activates purified firefly luciferase, miR-21 counter-screen; P08659; purified FLuc, Km substrates, luminescence inhibition; Potency, µM (highest dose often 57.5 µM), actives largely listed as inhibitors; actives 6.9% (n = 360,000); also: nearly all actives have a fitted effect of over 55% in size
Target sequence (P08659 whole entry, looked up): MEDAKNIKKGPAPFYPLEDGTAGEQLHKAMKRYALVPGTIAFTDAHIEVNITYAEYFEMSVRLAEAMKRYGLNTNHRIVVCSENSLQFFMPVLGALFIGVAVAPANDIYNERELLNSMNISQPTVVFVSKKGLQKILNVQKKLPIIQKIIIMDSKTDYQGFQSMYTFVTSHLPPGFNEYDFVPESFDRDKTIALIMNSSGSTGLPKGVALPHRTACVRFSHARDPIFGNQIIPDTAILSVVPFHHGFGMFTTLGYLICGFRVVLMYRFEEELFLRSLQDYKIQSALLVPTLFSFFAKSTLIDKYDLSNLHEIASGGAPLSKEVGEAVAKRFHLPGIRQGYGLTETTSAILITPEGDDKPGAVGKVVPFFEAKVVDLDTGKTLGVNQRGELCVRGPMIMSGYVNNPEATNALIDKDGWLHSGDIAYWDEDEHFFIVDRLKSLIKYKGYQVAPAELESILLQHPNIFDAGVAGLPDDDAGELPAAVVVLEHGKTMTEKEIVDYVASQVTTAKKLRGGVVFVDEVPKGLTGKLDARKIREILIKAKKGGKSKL
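Biochemical qHTS of compounds, final roughly 60 µM downward over six points, against 10 nM purified firefly luciferase using Km concentrations of substrates (10 uM D-luciferin, 10 uM ATP) in Tris acetate pH 7.5 buffer; luminescence output.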
SMN2 splice up: enhancers of SMN2 splice variant expression | actives 2.8% (n = 210,000) | HEK293 SMN2-luciferase splicing reporter, luminescence, 30-36 h | AID 1458 | Potency, µM (series often up to 46.1 µM), usual class: activators; also: nearly all actives have a fitted effect of over 55% in size
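HEK293 cells carry an SMN2 minigene-luciferase reporter in which exon 7 inclusion puts luciferase in frame. Cells were seeded at 2000 cells/well, attached for 10-12 hours, then exposed to compounds for 30-36 hours at 37C before ONE-Glo luminescence.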
ELG1 genotox: genotoxicity induction in ELG1-luciferase HEK293T cells; HEK293T ELG1-luciferase reporter, luminescence, 16 h; actives 1.3% (n = 330,000); AID 504466; Potency, µM (titrated, usually from 46 µM), actives largely listed as activators; also: nearly all actives have a fitted effect of over 60% in size
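Luminescence read-out: rising ELG1-luciferase signal, reflecting elevated ELG1 protein under genetic stress, flags genotoxic compounds. Cells were treated for 16 hr at 37 °C before ONE-Glo detection.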
Luc counter: blocks Kinase-Glo luciferase, a counter-screen artifact. AID 1379. Kinase-Glo luciferase, ATP luminescence, 8 min. Q27757. actives 0.28% (n = 200,000). Potency, µM (series often up to 38.3 µM), most hits filed as inhibitors; also: nearly all actives have a fitted effect of over 60% in size
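Substrate mix (final 50 mM imidazole pH 7.2, 50 mM KCl, 7 mM MgCl2, 10 uM ATP, 0.01% Tween 20, 0.05% BSA) plus pin-tool compound, then Kinase-Glo detection mix; 8 min ambient, luminescence read.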
Numbers stand for hits; [ ] = dose if it differs, or a comment. Most compounds without a hit are left out; they make up all but 7.3% or so of the library. Calls follow the shape of the dose curve; as a rule, active = well fitted curve in the direction sought with a large enough effect; inconclusive = small, poorly fitted or top-dose-only effect, or another doubt; inactive = no such curve, though single readings can be large; an effect the other way counts as inactive or inconclusive.

How did O=C(O)c1ccc(COc2ccc3c4c(c(=O)oc3c2)CCC4)o1 do in these assays?
Rab9 prom act: inactive; NPC1 prom act: inactive; FLuc modulator: inconclusive; ELG1 genotox: inactive

What do the screens show for `CCc1cc(C(=O)Nc2cnn(Cc3ccccc3C)c2)no1`?
FLuc modulator: 23.9µM; SMN2 splice up: 17.8µM

What do the screens show for `CC1(C)CCc2cc(-c3ccnc(=S)[nH]3)ccc2O1`?
Rab9 prom act: 0.63µM; NPC1 prom act: 0.45µM; FLuc modulator: 11µM; ELG1 genotox: 1.5µM

What do the screens show for `COc1cccc(C(=O)Nc2ccc(NC(=O)Cc3ccccc3)cc2)c1`?
Rab9 prom act: inactive; NPC1 prom act: inactive; FLuc modulator: inactive; ELG1 genotox: inactive

Results for O=C(CN1CCN(Cc2ccccc2)CC1)N/N=C/c1ccccc1F ?
Rab9 prom act: inactive; NPC1 prom act: inactive; FLuc modulator: inactive; ELG1 genotox: inactive

Results for O=C(Cc1ccccc1)c1ccc2c(c1)OCCO2 ?
Rab9 prom act: 2.82µM; NPC1 prom act: 2.51µM; FLuc modulator: 8.49µM; SMN2 splice up: inconclusive; ELG1 genotox: 18.3µM; Luc counter: inactive

What do the screens show for `CCOC(=O)C1CCN(C(=O)c2cc3cc4cc(OC)ccc4nc3o2)CC1`?
Rab9 prom act: 3.2µM; NPC1 prom act: inconclusive; FLuc modulator: inconclusive; SMN2 splice up: 11µM; ELG1 genotox: inactive; Luc counter: inactive

How did CCC(=O)Nc1nc(C)c(-c2csc(Nc3cccc(O)c3)n2)s1 do in these assays?
Rab9 prom act: inactive; NPC1 prom act: inactive; FLuc modulator: 11µM; ELG1 genotox: inactive

How did COc1ccc(C(=O)OCC(=O)c2ccc(CNC(C)=O)s2)cc1 do in these assays?
Rab9 prom act: inactive; NPC1 prom act: inactive; FLuc modulator: 11µM; ELG1 genotox: inactive

How did CC1CCN(C(=O)Nc2cccc(NC(=O)N3CCC(C)CC3)c2)CC1 do in these assays?
Rab9 prom act: inactive; NPC1 prom act: inactive; FLuc modulator: 15µM; SMN2 splice up: inactive; ELG1 genotox: inactive; Luc counter: inactive

How did CCCOc1ccccc1/C=C(\C#N)C(=O)Nc1cccc(C)n1 do in these assays?
Rab9 prom act: inactive; NPC1 prom act: inactive; FLuc modulator: 10.7µM; ELG1 genotox: inactive

How did Cc1ccc(C(=O)N2CCCC(N3CCN(c4ccccc4C)CC3)C2)c(=O)[nH]1 (stereo unspecified) do in these assays?
Rab9 prom act: inactive; NPC1 prom act: inactive; FLuc modulator: inactive; ELG1 genotox: inactive

What do the screens show for `COc1cc(OC)c(OC)cc1/C=C1\Oc2cc(OCC(=O)N3Cc4ccccc4C[C@H]3C(=O)O)ccc2C1=O`?
Rab9 prom act: inactive; NPC1 prom act: inactive; FLuc modulator: inconclusive; ELG1 genotox: inactive

Results for Cc1ccc(NC(=O)c2ccc(OCC3CCCO3)cc2)cc1 (stereo unspecified) ?
Rab9 prom act: 2.5µM; NPC1 prom act: 2.2µM; FLuc modulator: 6µM; SMN2 splice up: 7.9µM; ELG1 genotox: inconclusive; Luc counter: inactive

Results for Cn1ccs/c1=N\C(=O)Nc1ccccc1 ?
Rab9 prom act: 3.2µM; NPC1 prom act: 2.5µM; FLuc modulator: 11µM; ELG1 genotox: inconclusive

Results for O=C(Nc1ccccc1)Nc1ccc(F)c([N+](=O)[O-])c1 ?
Rab9 prom act: inactive; NPC1 prom act: inactive; FLuc modulator: 17µM; SMN2 splice up: inactive; ELG1 genotox: inactive; Luc counter: inactive

Results for O=C(COc1ccccc1Cl)Nc1nc2c(s1)CCCC2 ?
FLuc modulator: 21.3µM

What do the screens show for `Cc1cc(C)n2c(Br)c(CSc3nc4ccccc4o3)nc2n1`?
Rab9 prom act: inconclusive; NPC1 prom act: inconclusive; FLuc modulator: inconclusive; SMN2 splice up: inactive; ELG1 genotox: inconclusive; Luc counter: inactive

Results for Cc1ccc(C)c(N2CCN(c3cnn(-c4nc5ccccc5s4)c(=O)c3Cl)CC2)c1 ?
Rab9 prom act: 1.6µM; NPC1 prom act: 2.2µM; FLuc modulator: 6.7µM; SMN2 splice up: inconclusive; ELG1 genotox: 18µM; Luc counter: inactive

What do the screens show for `Cc1ccc(-n2nc3ccc(NC(=O)c4cc5ccccc5o4)cc3n2)cc1`?
FLuc modulator: inactive; SMN2 splice up: inactive

Results for COc1ccc(N2CCN(Cc3nc4c(c(=O)n(C)c(=O)n4C)n3CCc3ccccc3)CC2)cc1 ?
Rab9 prom act: inactive; NPC1 prom act: inactive; FLuc modulator: inactive; SMN2 splice up: inactive; ELG1 genotox: inactive; Luc counter: inactive

Results for Cc1ccc(C(=O)Oc2ccc3ccc(=O)oc3c2)cc1 ?
Rab9 prom act: inactive; NPC1 prom act: inactive; FLuc modulator: 2.4µM; ELG1 genotox: inactive

What do the screens show for `CN(CCCNC(=O)c1ccc(CS(=O)c2ccc(Br)cc2)o1)Cc1ccccc1` (stereo unspecified)?
Rab9 prom act: inactive; NPC1 prom act: inactive; FLuc modulator: inactive; ELG1 genotox: inactive

Results for Cc1ccc(NC(=O)c2cc(-c3ccco3)on2)cc1 ?
Rab9 prom act: inactive; NPC1 prom act: inactive; FLuc modulator: 2.13µM; SMN2 splice up: inactive; ELG1 genotox: inconclusive; Luc counter: inactive

What do the screens show for `O=C(Nc1ccc(-c2cn3ccccc3n2)cc1)c1ccc(Cl)cc1`?
Rab9 prom act: inactive; NPC1 prom act: inconclusive; FLuc modulator: inactive; SMN2 splice up: inconclusive; ELG1 genotox: inactive; Luc counter: inactive

What do the screens show for `CN(C)c1ccc(CNC(=O)CCCN2C(=O)CCn3nc(-c4cn(C)c5ccccc45)cc32)cc1`?
FLuc modulator: inactive

How did Cn1c(=O)c2c(nc(-n3ccnc3)n2Cc2ccc(Cl)cc2Cl)n(C)c1=O do in these assays?
Rab9 prom act: inactive; NPC1 prom act: inactive; FLuc modulator: inactive; SMN2 splice up: inactive; ELG1 genotox: inactive; Luc counter: inactive

Results for COc1cc(/C=N/Nc2nc(Nc3ccccc3)nc(-n3nc(C)cc3C)n2)cc(OC)c1OC ?
Rab9 prom act: inactive; NPC1 prom act: inactive; FLuc modulator: 2.7µM; SMN2 splice up: inactive[1.84 µM]; ELG1 genotox: inactive; Luc counter: inactive

How did Cc1ccccc1NC(=O)NCCc1ccc(Cl)cc1 do in these assays?
Rab9 prom act: inactive; NPC1 prom act: inactive; FLuc modulator: inactive; SMN2 splice up: inactive; ELG1 genotox: inactive; Luc counter: inactive

What do the screens show for `COc1ccc(CNC(=O)COC(=O)c2cccs2)cc1`?
Rab9 prom act: inactive; NPC1 prom act: inactive; FLuc modulator: 24µM; ELG1 genotox: inactive

Results for Cc1nc(-c2ccccc2)nc2[nH]c(-c3ccccc3)cc(=O)c12 ?
Rab9 prom act: inactive; NPC1 prom act: inactive; FLuc modulator: inactive; SMN2 splice up: inactive; ELG1 genotox: inactive; Luc counter: inactive
